Compound activity as filed in PubChem BioAssay.
PTAP TSG101 blk – qHTS Assay for Iinhibitors of HIV-1 Budding by Blocking the Interaction of PTAP/TSG101; Tumor susceptibility gene 101 protein (Homo sapiens), Q99816; Fluorescence polarization, FITC-PTAP peptide / Tsg101 binding; Potency, µM (series often up to 115 µM), for the others: at the highest dose activity change, negative = inhibition, usual class: inhibitors; 340,000 tested, under 10 active; active means well fitted inhibition curve with a large enough effect in the main read-out, with a control signal flat, not every such curve was filed as active; further: potency means the concentration at half of the fitted maximal effect; % of control where 0% means no effect
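Fluorescence anisotropy tracks displacement of a FITC-tagged PTAP peptide (50 nM) from the Tsg101 binding domain (10 uM), following a 20 min room-temperature incubation at pH 7.5.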
Tb PFK block – qHTS Assay to Find Inhibitors of T. brucei phosphofructokinase | T. brucei PFK, ADP-Glo luminescence | Potency, µM (titrated, usually from 57.5 µM), inactives show top-dose activity, negative = inhibition, actives largely listed as inhibitors | 330,000 compounds, 0.17% hits | AID 485367, 2010; active means well fitted inhibition curve with a large enough effect;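 further: potency means the concentration at half of the fitted maximal effect; 0% = uninhibited 1x PFK enzyme wells and -100% = no-enzyme wells; nearly all actives have a fitted effect of over 60% in size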
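PFK 1.25 nM, F6P 0.5 mM, ATP 0.1 mM, 0.1 M TEA pH 8.0, 5 mM MgCl2, 0.01% Tween20, 0.1% BSA; 45 min RT. ADP-Glo readout. qHTS titration up to 57 uM; curves fitted, compounds curve-classed.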
KCNH2 3.1 inh – qHTS for Inhibitors of KCHN2 3.1: Mutant qHTS; activity change, % (tested at about 1.8 µM); 340,000 compounds, 0.95% hits; U2OS KCNH2 3.1, thallium flux FluxOr; stronger effect = lower value; Potassium voltage-gated channel subfamily H member 2, brain isoform KCNH2 3.1 (human);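 active means maximum activity change below -70%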;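 further: thallium influx rate constant from kinetic fluorescence after stimulation buffer; on the % scale 0 is the no-effect control and ±100 the full control effect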
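Steps: virus added to U2OS suspension (4 h, RT, dark); medium with 10% FBS added, cells plated, 37 C overnight; FluxOr/Red40 loading buffer 45 min RT; stimulation buffer, 2 min kinetic read; rate constant normalized.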
hERG WT inh – qHTS for Inhibitors of KCHN2 3.1: Wildtype qHTS. activity change, % at 1.84 µM. U2OS, BacMam KCNH2, thallium flux FluxOr; stronger effect = lower value. 340,000 compounds, 0.37% hits;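 active means maximum activity change below -70%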; further: on the % scale 0 is the no-effect control and ±100 the full control effect
Target sequence (Q12809 whole entry, looked up): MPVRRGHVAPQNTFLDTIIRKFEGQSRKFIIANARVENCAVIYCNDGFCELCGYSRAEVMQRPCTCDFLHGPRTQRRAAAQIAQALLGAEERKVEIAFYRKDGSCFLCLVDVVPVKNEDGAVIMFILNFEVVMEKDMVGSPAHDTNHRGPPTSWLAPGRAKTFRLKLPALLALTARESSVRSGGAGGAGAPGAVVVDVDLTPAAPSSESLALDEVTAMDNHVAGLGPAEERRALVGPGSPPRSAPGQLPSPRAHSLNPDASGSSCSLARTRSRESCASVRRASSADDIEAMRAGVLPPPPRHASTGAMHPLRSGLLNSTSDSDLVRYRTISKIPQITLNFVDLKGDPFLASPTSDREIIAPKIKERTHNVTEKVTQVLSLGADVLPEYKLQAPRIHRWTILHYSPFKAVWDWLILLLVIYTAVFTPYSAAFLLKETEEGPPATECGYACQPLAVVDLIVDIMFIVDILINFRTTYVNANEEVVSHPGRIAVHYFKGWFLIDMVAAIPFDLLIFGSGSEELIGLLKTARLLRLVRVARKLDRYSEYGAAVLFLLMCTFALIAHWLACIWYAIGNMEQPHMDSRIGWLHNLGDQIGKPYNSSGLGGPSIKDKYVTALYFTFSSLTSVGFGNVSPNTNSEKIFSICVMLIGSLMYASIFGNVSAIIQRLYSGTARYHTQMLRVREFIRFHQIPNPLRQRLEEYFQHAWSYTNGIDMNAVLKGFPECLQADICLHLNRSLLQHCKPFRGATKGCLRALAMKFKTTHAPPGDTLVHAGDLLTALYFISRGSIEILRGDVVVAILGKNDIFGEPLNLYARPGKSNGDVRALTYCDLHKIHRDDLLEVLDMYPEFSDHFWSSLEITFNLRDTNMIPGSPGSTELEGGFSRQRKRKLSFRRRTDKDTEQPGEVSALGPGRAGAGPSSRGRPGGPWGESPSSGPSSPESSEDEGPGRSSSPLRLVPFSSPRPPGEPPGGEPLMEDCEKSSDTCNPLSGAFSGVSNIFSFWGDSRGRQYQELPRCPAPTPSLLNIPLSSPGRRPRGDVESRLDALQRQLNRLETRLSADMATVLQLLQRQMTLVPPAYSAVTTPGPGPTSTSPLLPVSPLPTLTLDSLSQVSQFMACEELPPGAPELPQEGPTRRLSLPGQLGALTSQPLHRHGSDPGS
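U2OS cells transduced with wild-type KCNH2 virus are loaded with FluxOr dye for 45 min, and thallium flux is measured in kinetic reads before and after stimulation buffer. Rate constants are normalized to DMSO controls.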
Numbers without * were called inactive; ? = inconclusive; nt = no result shown; [ ] = dose if it differs, or a comment. Hits are enriched below; roughly 1.2% of the tested compounds scored in any of these assays.

SMILES | PTAP TSG101 blk | Tb PFK block | KCNH2 3.1 inh | hERG WT inh
CC1CCCCC1NC(=O)COC(=O)c1ccc2c(c1)OCCO2 (stereo not drawn) | -1.3% | 6.8% | 0.9 | -0.3
CC(NC(=O)C1CCN(C(=O)c2ccc(F)cc2)CC1)c1ccc(-n2ccnc2)cc1 (stereo not drawn) | -3.0% | -4.6% | 0.7 | -4.3
COc1ccc2sc(SCCCS(=O)(=O)O)[n+](CCCS(=O)(=O)[O-])c2c1 | -3.8% | ? | -203.4* | -156.2*
FC(F)(F)c1cc(-c2ccco2)nc(-n2nc(C(F)(F)F)cc2C2CC2)n1 | -1.4% | -3.2% | -142.7* | -8.2
Fc1ccc(-n2cc(CNCCc3ccncc3)c(-c3ccccc3Cl)n2)cc1 | -0.5% | 0.0% | 11.1 | 21.6
Cc1ccc(C(=O)N2CCN(c3ccc(NC(=S)NC(=O)Cc4ccccc4)cc3)CC2)cc1 | -6.3% | 2.1% | -47.6 | 4.7
C=CCn1c(=O)/c(=C/c2ccc(Cl)cc2)s/c1=C(\C#N)c1nnc2n1CCCCC2 | -3.5% | nt | -87.1* | 0.1
O=C(NC12CC3CC(CC(C3)C1)C2)c1ccccc1 | -4.9% | 0.7% | 0.4 | -9.1
CCOc1ccc(CN(C)C(=O)CN2C(=O)NC(c3ccccc3)(c3ccccc3)C2=O)cc1 | -0.8% | 1.3% | 1.8 | 7.8
CCC(C)NC(=O)c1ccc(N2CC3CC(C2)c2cccc(=O)n2C3)c(NC(=O)c2ccc(Br)o2)c1 (stereo not drawn) | -8.4% | 0.7% | 10.0 | 1.8
COc1ccc(NC(=O)c2cc(-c3ccccc3)on2)cc1OC | -0.7% | 1.5% | -76.5* | 3.9
O=C(c1cccc(C(F)(F)F)c1)C1CCCN(Cc2cccn2-c2ccccn2)C1 (stereo not drawn) | -4.2% | -8.7% | -108.9* | ?
CC(C)c1cccc(OCCN2CCCC2)c1 | -2.9% | -1.9% | -5.4 | 16.3
O=C(c1ccccc1)N1CCc2[nH]nc(-c3ccccc3)c2C1 | -7.2% | 0.9% | -93.6* | -14.3
O=C(COc1ncnc2cc([N+](=O)[O-])ccc12)NCc1ccc2c(c1)OCO2 | -0.3% | -0.1% | -20.1 | 8.3
COc1cc(SC)ccc1C(=O)Nc1ccc(C)cc1 | -0.1% | 0.0% | -15.6 | -10.3
CCN(CC)c1ccc2cc(-c3nc4ccccc4[nH]3)c(=O)oc2c1 | ? | 0.5% | -112.2* | -93.3*
Oc1ccc(Cl)cc1CNc1cnc2ccccc2c1 | -4.9% | -7.9% | 30.8 | -223.6*
Cc1ccccc1OCC(O)CN1CCN(C)CC1 (stereo not drawn) | -2.0% | 11.8% | 0.0 | 4.0
COc1ccc(-c2nnc(C3CCN(S(=O)(=O)c4ccccc4)CC3)o2)cc1 | -10.0% | 0.2% | 0.5 | -1.5
COc1ccc(CCC(=O)Nc2ccc(S(=O)(=O)Nc3nccc(C)n3)cc2)cc1 | -6.3% | -24.0% | 8.5 | 3.5
CN(c1ccccc1C(=O)O)S(=O)(=O)c1ccc2[nH]c(=O)oc2c1 | nt | -18.8% | nt | nt
COc1ccc(CN(C)CC(=O)Nc2ccc(SC(F)F)cc2)cc1OC | -1.8% | -0.7% | -97.8* | -38.3
Cc1cc(N)n(-c2ccc([N+](=O)[O-])cc2)n1 | -0.4% | 0.9% | -2.3 | 2.4
CC(C(=O)NC(=O)NC1CCCCC1)N1CCN(c2ccc(O)cc2)CC1 (stereo not drawn) | -0.9% | -29.6% | 2.6 | -9.9
SMILES | PTAP TSG101 blk | Tb PFK block | KCNH2 3.1 inh | hERG WT inh
O/N=C(\c1ccccc1)C(O)c1ccccc1 (stereo not drawn) | 2.2% | -0.9% | 19.7 | 2.7
O=[N+]([O-])c1ccc(OCC(O)CN(C2CCCCC2)C2CCCCC2)cc1 (stereo not drawn) | -3.8% | -0.2% | -106.3* | -70.2*
COc1ccc([C@H]2CC(=O)C=C(c3cccc4c3Oc3ccccc3S4)C2)cc1OC | nt | 2.6% | nt | nt
C=CC[n+]1ccc(/C=C2\C=Cc3cc(C)ccc3N2CC)c2ccccc21 | -1.9% | -24.4% | -115.1* | -0.4
Cc1ccc(-c2nc(CS(=O)(=O)CC(=O)NCCN3CCOCC3)c(C)o2)cc1 | -4.8% | -2.3% | 9.2 | -187.2*
O=C(CCc1nc(-c2ccccc2)no1)NCCc1ccccc1 | 0.3% | 0.9% | -90.1* | -0.6
O=C(Nc1ccc(Oc2c(F)c(F)c(F)c(F)c2F)cc1)OC1CCN2Cc3ccccc3N=C12 (stereo not drawn) | -1.0% | 2.0% | -100.2* | -83.2*
OC(COc1ccc(Cl)cc1)CN1CCN(c2ccccc2)CC1 (stereo not drawn) | -5.1% | -5.0% | -5.1 | -10.4
